The structures appear in SMILES notation. Results with a measured potency or affinity are listed apart. Values without a mark were called inactive.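 The calls were made as follows: active = a dose-response curve fit returns a half-maximal inhibitory concentration, extrapolated values included; inactive = the fit returns no such concentration.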

The inhibition is the drop in the measured response relative to a control, in per cent.

For this assay, the target named is HMG-CoA reductase [Enterococcus faecalis] (UniProt Q9FD70). The assay is described as follows: class II HMG-CoA reductase inhibition potency – biochemical, Enterococcus faecalis, confirmation (AID 1233).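 Also: 0% = full reaction carrier wells and 100% = background wells lacking mevalonate.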 The conditions noted are these: purified E. faecalis HMGR, NADPH absorbance 340 nm kinetics; series mostly up to 100 µM; inhibition: at the top concentration.
As for `S=c1[nH]c2cc(Cl)ccc2s1`, the “inhibition” value was -0.06%. For `CC(C)NC(=O)CSc1nc2ccccc2n1CC(=O)N(C(C)C)C(C)C`, the “inhibition” value was -1.57%. With `COc1ccc(CCNC(=O)c2ccccc2Cl)cc1OC` the figure was -0.95%.

With `N#CC(C#N)=Cc1cc2ccccc2nc1N1CCOCC1`, the “inhibition” value was -4.51%. Regarding `O=C(NCCOc1ccccc1Cl)C(=O)c1c[nH]c2ccccc12`, the “inhibition” value is 0.25%.

With `COc1ccc(NCc2nnc(SCCN3CCCCC3)n2-c2ccc(C)cc2)cc1`, the “inhibition” value was -4.43%. With `Cc1cc(NC(=O)c2c(F)cccc2Cl)no1` the figure was -2.21%; with `Cc1ccc(NC2=C(N3CCOCC3)C(=O)c3ccccc3C2=O)cc1`, -1.54%. In the case of `NC(=O)c1ccc2nc(NC(=O)c3ccc(N)cc3)sc2c1`, the “inhibition” value was -3.41%. On to `COc1cc(-c2nnc(SC/C=C/c3ccccc3)n2N)cc(OC)c1OC`, for which the “inhibition” value was -0.99%.

In the case of `COc1ccc(C(=O)CSc2nnnn2Cc2ccccc2)cc1`, the “inhibition” value was -2.81%.

Turning to `CN(C(=O)COc1ncnc2c1cnn2-c1ccccc1)C1CCCCC1`, the “inhibition” value is -1.4%.

Take `Cc1cc(N2CCN(c3nc(-c4ccc([N+](=O)[O-])cc4)cs3)CC2)c2ccccc2n1`: the “inhibition” value is -5.17%. For `NC1=NC(=O)S/C1=C\c1ccc(F)cc1`, the “inhibition” value is -4.82%. Next, `COc1ccc(N2CC(C)(C)C2=O)cc1`: -3.03%; `O=C(O)c1cc(CN2CCOCC2)oc1-c1ccccc1`: -1.88%.

On to `O=C(O)C(Cc1ccccc1)N1C(=O)C2CCCCC2C1=O` (stereo not drawn), for which the “inhibition” value is -4.28%. For the compound `CCC1CCCCN1C(=O)CCn1ccnc1` (stereo not drawn), the “inhibition” value was -0.41%. With `O=C(NC(=S)N(CC1CCC1)CC1CCCO1)c1cccc([N+](=O)[O-])c1` (stereo not drawn) the figure was -6.67%; with `CCN1CCCC1CNCC(O)COc1ccc(C(C)(C)C)cc1C` (stereo not drawn), 0.13%; with `CC(C)(C)Cc1nnc(NS(=O)(=O)c2ccccc2)s1`, -3.39%. With `CN(C1CCCC1)C1CCN(C(=O)CNC(=O)/C=C/c2ccccc2)CC1` the figure was -3.48%.

Turning to `COc1cc(C2NC(=O)NC(c3ccccc3)=C2C(C)=O)cc(Cl)c1OCC(=O)O` (stereo not drawn), the “inhibition” value is -2.8%. With `O=C(COC(=O)CCc1c[nH]c2ccccc12)NC1CCS(=O)(=O)C1` (stereo not drawn) the figure was -4.04%. Regarding `COc1ccc(N2CC(C(=O)NCCc3ccc(OC)c(OC)c3)CC2=O)cc1` (stereo not drawn), the “inhibition” value was -0.35%. With `COc1ccc(-c2cc(C(=O)Nc3c(C)nn(Cc4ccc(Cl)cc4)c3C)no2)cc1` the figure was 0.84%.

`O=C(Nc1cccnc1)c1ccc(COc2ccccc2Cl)o1`: the “inhibition” value was -0.17%. With `COc1ccc(-c2[nH]nc3c2C(c2ccsc2)C(C#N)=C(N)O3)cc1` (stereo not drawn) the figure was -0.58%; with `O=C1CC(=O)N(Cc2ccco2)C(=S)N1`, -2.11%; with `C#CCn1c(-c2cccs2)nc2ccccc21`, -5.36%. With `O=C(O)CCC(=O)NNC(=O)c1ccc(Br)cc1` the figure was -1.69%; with `COc1ccccc1Sc1ccccc1/C=N/NC(N)=O`, -10.8%. In the case of `Brc1ccc(/C=N/Nc2ncnc3c2cnn3Cc2ccccc2)cc1`, the “inhibition” value is -21.9%. With `CC(=O)C1=C(O)C(=O)N(C)C1c1ccccc1F` (stereo not drawn) the figure was -5.44%.

Take `COc1ccc(C2C(C(C)=O)=C(Nc3ccccc3)CC(C)(O)C2C(C)=O)cc1OC` (stereo not drawn): the “inhibition” value is -6.21%.

As to `Cc1cc2cccc(C)c2nc1SCC(=O)NNC(=O)c1ccco1`, the “inhibition” value is -7.68%. With `COc1ccc(/C=N/Nc2nccnc2Cl)c(OC)c1` the figure was -15.9%; with `C=CCOC(=O)c1sc(NC(=O)c2ccco2)nc1C`, 1.77%.

The record behind these values is PubChem BioAssay AID1233 (SRMLSC, 2008).
